# Compounds with a hit are over-represented: about 9% of the library has one in this group of screens.
# ALDH1A1 block: qHTS Assay for Inhibitors of Aldehyde Dehydrogenase 1 (ALDH1A1); Aldehyde dehydrogenase 1A1 (Homo sapiens), P00352; Potency, µM (doses to about 75.3 µM), inactives show top-dose activity, negative = inhibition, most hits filed as inhibitors; Purified ALDH1A1, NADH fluorescence, propionaldehyde substrate; actives 7.3% (n = 220,000); active means well fitted inhibition curve with a large enough effect, not every such curve was filed as active; inconclusive means small, poorly fitted or top-dose-only effect, or another doubt; inactive means no such curve, though single readings can be large or run the other way;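 further: plate controls were no enzyme wells and a reference inhibitor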
# Target sequence (P00352 whole entry, looked up): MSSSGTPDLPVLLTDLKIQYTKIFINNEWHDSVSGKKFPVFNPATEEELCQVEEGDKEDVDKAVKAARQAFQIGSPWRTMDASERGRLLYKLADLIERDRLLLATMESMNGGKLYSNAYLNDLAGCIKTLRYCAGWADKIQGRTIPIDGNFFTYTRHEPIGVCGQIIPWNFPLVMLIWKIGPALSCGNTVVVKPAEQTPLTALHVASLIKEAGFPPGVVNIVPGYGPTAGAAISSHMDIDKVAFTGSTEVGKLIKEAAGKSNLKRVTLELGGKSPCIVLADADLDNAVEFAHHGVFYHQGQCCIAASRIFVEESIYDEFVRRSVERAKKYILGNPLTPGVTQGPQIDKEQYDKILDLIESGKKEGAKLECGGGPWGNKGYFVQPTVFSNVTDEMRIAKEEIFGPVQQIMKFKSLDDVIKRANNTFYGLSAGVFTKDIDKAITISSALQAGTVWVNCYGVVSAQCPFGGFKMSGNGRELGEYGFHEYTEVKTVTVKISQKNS
# KinaseGlo FLuc: Counterscreen for Luciferase (Kinase-Glo TM) Inhibition; Luciferin 4-monooxygenase (Photuris pensylvanica), Q27757; Kinase-Glo luciferase, ATP luminescence, 8 min; Potency, µM (highest dose often 38.3 µM), without a hit: top-dose activity change, negative = inhibition, hits mostly inhibitors; actives 0.28% (n = 200,000); AID 1379, 2008; further: nearly all actives have a fitted effect of over 60% in size
#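 Substrate mix (final 50 mM imidazole pH 7.2, 50 mM KCl, 7 mM MgCl2, 10 uM ATP, 0.01% Tween 20, 0.05% BSA) plus pin-tool compound, then Kinase-Glo detection mix; 8 min ambient, luminescence read.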
# IMPase Li cell: qHTS Assay for Identifying the Cell-Membrane Permeable IMPase Inhibitors: Potentiation with Lithium; CHO-M1 cells, IP1 TR-FRET (IP-One), carbachol + lithium; Potency, µM (top dose mostly 59.4 µM), for the others: at the highest dose activity, negative = IMPase inhibition, usual class: inhibitors; actives 0.35% (n = 210,000); AID 1457, 2008;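 further: IP1 builds up when IMPase is blocked and the TR-FRET signal falls; plate controls were basal vehicle for no effect and high inhibitor control for full effect; nearly all actives have a fitted effect of over 50% in size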
#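 CHO cells stably expressing M1 receptor (2000/well, cultured 16–30 h) treated 30 min at 37C with compound plus low lithium. Cytosolic IP1 by TR-FRET (665/620 ratio and 620 channel) after 10 min lysis; AC50 by Hill fit.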
# Lamin A splicing: qHTS Assay for Modulators of Lamin A Splicing. HeLa LMNA splicing GFP/RFP minigene ratio, 48 h. Potency, µM (doses to about 46.1 µM), for inactives: top-dose ratio change, negative = inhibition, usual class: inhibitors. actives 0.01% (n = 200,000); active means well fitted inhibition curve with a large enough effect in the signal ratio, with a control signal flat, not every such curve was filed as active; inconclusive means small, poorly fitted or top-dose-only effect, or effect the other way, or a change in a side signal; the % refers to the signal ratio
#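 Read-out is the ratio of GFP to DsRed2 object intensity, acquired by 488 nm laser-scanning cytometry on HeLa lamin A-EGFP minigene reporter cells. Compound incubation 48 hrs at 37 °C in Opti-MEM with 2% FBS; DMSO 0.5% final.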
# HPGD inh: qHTS Assay for Inhibitors of HPGD (15-Hydroxyprostaglandin Dehydrogenase); 15-hydroxyprostaglandin dehydrogenase [NAD(+)] (Homo sapiens), P15428; purified HPGD, NADH fluorescence kinetic, PGE2 substrate; actives 4.3% (n = 150,000); Potency, µM, for the others: at the highest dose activity change, negative = inhibition, actives largely listed as inhibitors; AID 894, 2007; active means well fitted inhibition curve with a large enough effect, not every such curve was filed as active; inconclusive means small, poorly fitted or top-dose-only effect, or another doubt; inactive means no such curve, though single readings can be large or run the other way
#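 NADH formation kinetics: reaction with 30 uM PGE2 and 1 mM NAD+ (final), 20 nM enzyme, Tris-HCl pH 8 with Tween 20, after 15 min compound preincubation at room temperature. Fluorescence change, last versus first of five reads.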
# Active calls of the source: *; ? = inconclusive; / = no result shown; ! = repeats disagree; [ ] = another dose, or the depositor's remark. Unless noted, the call rests on the fitted dose curve; in most records, active means well fitted curve in the direction sought with a large enough effect; inconclusive means small, poorly fitted or top-dose-only effect, or another doubt; inactive means no such curve, though single readings can be large; an effect the other way counts as inactive or inconclusive. Unless noted, on the % scale 0 is the no-effect control and ±100 the full control effect; potency means the concentration at half of the fitted maximal effect.
SMILES,ALDH1A1 block,KinaseGlo FLuc,IMPase Li cell,Lamin A splicing,HPGD inh
CCN1C(=O)c2cccc3c(NS(=O)(=O)c4ccc(NC(C)=O)cc4)ccc1c23,?,2%,6%[38.3 µM],?,-11%
Cc1ccc(C)n1-c1nc(=S)[nH][nH]1,25µM*,-2%,10%[38.3 µM],-1%,16µM*
CCOC(=O)NC(C)N1C(=O)C2C3C=CC(C3)C2C1=O (stereo not drawn),3%,-1%,0%,/,/
CC[n+]1c(/C=C/N(C)c2ccccc2)oc2ccc(F)cc21,14µM*,1%,17%,?,-3%
CCOC(=O)C1=C(O)/C(=C\c2ccc(OC)c(OC)c2)N=C1C,-8%,-3%,9%[38.3 µM],-1%,-12%
CC1(C)C(c2ccco2)=[N+]([O-])C2(CCCCC2=O)N1O (stereo not drawn),-9%,2%,16%,-5%,-13%
C=CCSC1=N/C(=C\C=C\c2ccco2)C(=O)S1,20µM*,-1%,5%[38.3 µM],2%,-23%
O=C1c2cccc3cccc(c23)C(=O)N1CC1CCCO1 (stereo not drawn),?,1%,6%,9%[46 µM],/
CCCN1C(=O)/C(=C/c2ccc(C)o2)SC1=Nc1ccc(OCC)cc1,7.9µM*,-3%,7%[38.3 µM],0%,-11%
COC(=O)c1cn(NC(=O)C2COc3ccccc3O2)c(=O)c2ccccc12 (stereo not drawn),?,-3%,11µM*,4%,-29%
O=C(c1ccco1)N1CCN(C(=O)c2ccccc2NS(=O)(=O)c2ccc(F)cc2)CC1,2%,/,-2%,/,/
CCCCCCCC(=O)OC[C@H](CO)OC(=O)CCCCCCC,-6%,2%,6%,/,-9%
CCN(Cc1ccccc1)S(=O)(=O)c1ccc(S(=O)(=O)N(Cc2ccccn2)Cc2ccco2)cc1,13%,-4%,22%[38.3 µM],8%,-5%
[O-]/[N+](=C/c1ccc(F)cc1)c1ccc(Cl)cc1,6.3µM*,-4%,28%[38.3 µM],-3%,-15%
CC(C)c1ccc(CNc2n[nH]c(-c3ccco3)n2)cc1,/,/,/,20%[46 µM],/
O=C(NCCCN=C1NS(=O)(=O)c2ccccc21)c1ccc(S(=O)(=O)N2CCCCC2)cc1,14µM*,15%,49%[38.3 µM],?,-19%
O=C(CSC1=NCCS1)Nc1ccnc2ccccc12,3%,2%,11%[38.3 µM],?,-21%
O=C1C(=C(c2ccccc2)c2ccccc2)Nc2ccccc21,0.71µM*,11%,45%[38.3 µM],?,-4%
Cc1onc(-c2ccccc2)c1C(=O)NC(=S)Nc1sc2c(c1C#N)CCC(C)C2 (stereo not drawn),2.2µM*,2%,-8%,2%,-29%
COc1ccc(S(=O)(=O)NCC2CCC(C(=O)NCc3ccco3)CC2)cc1 (stereo not drawn),13%,/,/,?,/
O=S(=O)(c1cccc2nsnc12)N1CCN(c2ccccc2F)CC1,22µM*,2%,9%,?,/
CCCCOc1cccc(C(=O)NNC(=S)NC2CCCCC2)c1,-15%,0%,-3%,?,-11%
Cc1ccc(S(=O)(=O)N2CCCOC2CNC(=O)C(=O)NCc2cccs2)cc1 (stereo not drawn),11µM*,1%,9%,0%,-7%
C/C=C/C1=CC2=CC(=O)C(C)(OC(=O)c3c(C)cc(O)cc3O)C(=O)C2=CO1 (stereo not drawn),?,-2%,-3%,/,-5%
COc1cccc(-c2cncnc2NCc2cccnc2)c1,16%,/,25%,7%,/
SMILES,ALDH1A1 block,KinaseGlo FLuc,IMPase Li cell,Lamin A splicing,HPGD inh
O=[N+]([O-])c1ccc(/C=C2\CCC(C3=CCCC3)=C2N2CCOCC2)cc1,14µM*,-3%,5%,?,-14%
COc1ccc(NC(=O)Cc2c[nH]c3ccccc23)cc1S(=O)(=O)N1CCOCC1,5%,1%,2%,-13%[46 µM],/
c1ccc(Nc2ncnc3ccc(-c4cccnc4)cc23)cc1,-2%,-1%,10%,?,-22%
Cc1ccc(NC(=O)c2ccccc2)s1,0%,?,19%[38.3 µM],0%,-21%
Cc1cccc(NS(=O)(=O)c2cc(NC(=O)CC(=O)c3ccc([N+](=O)[O-])cc3)ccc2C)c1,-8%,3%,19%,-13%[9.22 µM],/
CCOc1cc(CNc2ccc3c(c2)CCC3)ccc1OC,20µM*,3%,23%[38.3 µM],5%,-14%
Cc1oc2ncnc(N3CCCCC3)c2c1C(=O)NCC1CCN(Cc2ccc(F)cc2)CC1,/,/,/,0%[46 µM],/
CCC(CC)C(=O)Nc1cccc(/C(C)=N/NC(=O)c2ccccc2Cl)c1,13µM*,1%,56%[38.3 µM],6%,-22%
CCCCNC(=O)c1onc(CCl)c1C(=O)OC,14µM*,1%,11%[38.3 µM],?,-15%
O=C1C2CC=C(Cl)CC2C(=O)N1CCN1CCOCC1 (stereo not drawn),-3%,0%,22%[38.3 µM],8%,-1%
Cc1cc(C)cc(COn2ccnc2)c1,-2%,9%,-5%[38.3 µM],8%,2%
COCCn1c(SCC(=O)NC2CCCC2)nc2cccnc21,3%,-1%,-3%,/,/
O=C1C2CC=C(Cl)CC2C(=O)N1CCCCCCN1C(=O)C2CC=C(Cl)CC2C1=O (stereo not drawn),22µM*,-1%,36%[38.3 µM],-10%,16µM*
Cc1ccc(NC(=O)CNc2ccc(OC(C)C)cc2)c(C)c1,4.5µM*,-1%,1%,-15%,-10%
COc1cc(C(=S)N2CCCCC2)ccc1OCC(=O)N1CCCC1,22µM*,1%,19%[38.3 µM],-2%,-6%
CSc1ccc(/C=C/C(=O)c2ccc(O)cc2)cc1,18µM*,-18%,8%,?,-28%
COC(=O)c1sc2ccccc2c1-n1cccc1C(=O)C(=O)Nc1ccc(OC)cc1,?,-7%,-21%[38.3 µM],10%,-22%
COc1cc(C(Nc2ccc3c(c2)OCO3)C(=O)NC2CCCCC2)cc(OC)c1OC (stereo not drawn),0.63µM*,-1%,36%[38.3 µM],1%,-29%
CCCc1cc(=O)[nH]c(SCc2ccccc2)n1,?,2%,14%[38.3 µM],3%,16µM*
CCOC(=O)C1=C(C)NC(=S)NC1c1ccc(OC(=O)c2ccco2)cc1 (stereo not drawn),2.2µM*,3%,1%,-4%,-10%
CC(C)Cn1c(Cc2ccccc2)n[nH]c1=S,16µM*,0%,33%[38.3 µM],5%,-24%
COC(=O)C1C(=O)OC(C)(C)C1C(C)C(=O)c1ccccc1 (stereo not drawn),11%,18%,31%[38.3 µM],13%,-28%
CC(=O)C1=C(O)C(=O)N(Cc2cccnc2)C1c1ccccc1Cl (stereo not drawn),?,13%,-19%[38.3 µM],5%,-18%
O=S(=O)(C[C@H](O)C(Cl)(Cl)Cl)NNc1ccccc1,10%[13.5 µM],-2%[7.66 µM],2%,/,-9%
COc1ccc(C(=O)NCCc2csc(-c3ccc(Cl)cc3)n2)c(OC)c1,/,/,/,-9%[46 µM],/
